S2 tox: viability counter-screen for ATXN expression inhibitors | Potency, µM (titrated, usually from 56.7 µM), hits mostly cytotoxic | S2 cells (HEK-293 line with an ATXN2-luciferase reporter) viability, CellTiter-Fluor protease fluorescence, 24 h | hit rate 0.49% among 400,000; also: potency is read from the fitted curve at half-maximal effect; nearly all actives have a fitted effect of over 40% in size
DRD3 agonist: agonists of human D3 dopamine receptor; hit rate 0.58% among 410,000; D3R DiscoveRx beta-arrestin cells, luminescence, 90 min; max activation, %; in the data active = max activation above about 30%; also: 0% is about no effect
Target sequence (P35462 whole entry, looked up): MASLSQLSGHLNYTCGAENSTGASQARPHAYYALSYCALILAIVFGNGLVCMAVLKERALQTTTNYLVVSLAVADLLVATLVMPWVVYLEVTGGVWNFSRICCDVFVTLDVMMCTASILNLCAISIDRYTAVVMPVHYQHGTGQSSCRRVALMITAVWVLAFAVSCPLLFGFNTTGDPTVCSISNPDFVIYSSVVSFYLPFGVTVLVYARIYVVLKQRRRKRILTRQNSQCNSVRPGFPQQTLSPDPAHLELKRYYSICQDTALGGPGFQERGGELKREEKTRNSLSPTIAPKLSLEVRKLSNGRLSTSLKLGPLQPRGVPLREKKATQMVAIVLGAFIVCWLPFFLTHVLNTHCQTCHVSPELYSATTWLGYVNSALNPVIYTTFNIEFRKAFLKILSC
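Agonist-mode cell screen: cells plated at 1500/well and incubated overnight at 37 °C, then exposed to library compounds for 90 min at 37 °C. Detection reagent was added for 30–60 min at room temperature, and luminescence was read.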
ATXN2 expr inh: ATXN2 expression inhibition; hit rate 0.72% among 360,000; Potency, µM (titrated, usually from 57 µM), without a hit: at the top dose activity change, negative = inhibition, actives largely listed as inhibitors; HEK-293 ATXN2-luciferase reporter, luminescence, 24 h; also: potency is read from the fitted curve at half-maximal effect; % is scaled to controls: 0 for no effect and ±100 for the full control effect; nearly all actives have a fitted effect of over 55% in size
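qHTS (up to 57 uM final) was run with 24 h compound exposure of reporter cells at 37 °C. Each well was multiplexed: SteadyGlo luminescence measured ATXN2-luciferase expression after a fluorogenic Gly-Phe-AFC viability readout (25 uM final).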
HepG2 viability: counter-screen for TGF-b inhibitors: cytotoxicity in HepG2 cells. HepG2 CAGA-GFP viability, ATP luminescence, 18 h. Potency, µM (series often up to 46.1 µM), for the others: at the highest dose activity change, negative = cytotoxicity, hits mostly cytotoxic. hit rate 0.76% among 410,000; also: potency is read from the fitted curve at half-maximal effect
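CellTiter-Glo luminescence gave cytotoxicity after 18 hours at 37 degrees C. The cells were HepG2 CAGA-GFP in 1% FBS DMEM, stimulated with 500 pg/mL TGF-beta after compound addition. %Activity was normalised to no-cell wells (complete cell-killing) and DMSO (no toxicity), and curves were fitted and classified.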
TGFb SMAD3 inh: TGF-b pathway inhibition; hit rate 1.2% among 410,000; HepG2 CAGA-GFP TGF-b/SMAD3 reporter, GFP fluorescence, 18 h; TGF-beta stimulated, 500 pg/mL final; Potency, µM (series often up to 46.1 µM), without a hit: top-dose activity, negative = inhibition, usual class: inhibitors; also: potency is read from the fitted curve at half-maximal effect; % is scaled to controls: 0 for no effect and ±100 for the full control effect; nearly all actives have a fitted effect of over 65% in size
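Inhibition of TGF-beta-driven CAGA-GFP reporter expression in HEPG2 cells is measured by cellular GFP fluorescence after 18 h stimulation with 500 pg/mL recombinant TGF-beta in 1% FBS medium at 37 degrees C.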
D3 antag: blocks the human D3 dopamine receptor; P35462; D3R cells, DiscoveRx beta-arrestin luminescence, antagonist mode; hits give low values; max response, negative = inhibition, %; hit rate 2.5% among 360,000; in the data active = max response below about -50%; inconclusive = no clear call, values can overlap the other calls; also: % is scaled to controls: 0 for no effect and ±100 for the full control effect
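Cells plated overnight at 1500 cells/well, then exposed to library compounds with dopamine controls for 90 minutes at 37 degrees C. DiscoveRx reagent added for 30–60 minutes at room temperature; luminescence read, quantitative HTS format.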
Starred values were filed as active, the others as inactive; i = inactive; ? = inconclusive; . = not tested or not shown; ! = a repeat was not active. This is a sample that favours compounds with a hit; in the whole collection about 4.7% have one here. Unless noted, calls follow the shape of the dose curve; as a rule, active = well fitted curve in the direction sought with a large enough effect; inconclusive = small, poorly fitted or top-dose-only effect, or another doubt; inactive = no such curve, though single readings can be large; an effect the other way counts as inactive or inconclusive.

SMILES	S2 tox	DRD3 agonist	ATXN2 expr inh	HepG2 viability	TGFb SMAD3 inh	D3 antag
Cc1ccc(CN2C(=O)NC(=O)C3(Cc4c(nc5ccccn5c4=O)N4CCCCCC43)C2=O)cc1 (stereo not given)	i	54*	10%	3%	-10%	13
CN(C)c1ccc(-[n+]2c(-c3ccccc3)cc(-c3ccccc3)cc2-c2ccccc2)cc1	?	-9	?	-36%	4µM*	-7
C=CC[C@@H](CC/C=C/C=C/CC/C=C\[C@@H]1CSC([C@@H]2C[C@@H]2C)=N1)OC	.	-22	?	-59%	14µM*	0
CC12CC[C@H]3[C@@H](CCC4(O)C[C@H](O)CCC34/C=N/NC(=O)c3ccccc3Cl)C1(O)CCC2C1=CC(=O)OC1 (stereo not given in full)	i	-5	-11%	-6%	-18%	-3
CN1C(=O)[C@@H](NC(=O)c2cc3ccccc3[nH]2)N=C(c2ccccc2)c2ccccc21	i	8	?	.	.	.
CC(C)(C)CC(C)(C)c1ccc(O)cc1	35µM*!	7	?	.	.	.
Cc1ccc(NC(=O)N2CCN(c3cc(-c4noc(C)n4)ccc3C)CC2)c(F)c1	i	0	-8%	-24%	?	.
O=C(CCC1N=C2c3ccccc3N=C(SCc3cccc(Cl)c3)N2C1=O)N1CCN(c2ccccc2)CC1 (stereo not given)	?	7	-13%	-29%	10µM*	.
Cc1cccc(-n2c(/C=C/c3c(C)[nH]c4ccccc34)nc3ccccc3c2=O)c1	i	2	-2%	-43%	3%	.
NCCc1ccc(O)cc1	i	32*	-6%	-7%	3%	3
O=C1C(=Cc2cn(-c3ccccc3)nc2-c2ccc(OCc3ccc(Cl)cc3)cc2)SC(=S)N1CCS(=O)(=O)O	?	0	7%	-14%	-14%	29
CC(C)(C)[C@]1(O)C[C@@H]2OC(=O)C[C@@]23C(=O)O[C@@H]2OC(=O)[C@H](O)C213 (stereo not given in full)	.	.	3%	.	.	.
C[C@@H]1NCCc2cc(O)c(O)cc21	i	-75	5%	1%	1%	-74*
CN(C)C(=O)C(CCN1CCC(O)(c2ccc(Cl)cc2)CC1)(c1ccccc1)c1ccccc1	?	-80	27µM*!	-25%	11%	-81*
C[C@@H]1CN([C@@H](C)CO)C(=O)c2c(c3ccccc3n2C)-c2ccccc2CO[C@H]1CN(C)S(=O)(=O)c1ccc(C#N)cc1	i	-5	-4%	-17%	?	16
COC1=CC(=O)O[C@@H](/C=C\c2ccccc2)C1	i	.	.	.	.	.
COc1cc(OC)c(OC)cc1CNC(C)C(O)c1ccccc1 (stereo not given)	i	1	-4%	-32%	-1%	-67*
O=c1c2ccccc2nc(/C=C\c2cccc(Br)c2)n1-c1ccc(O)cc1	.	4	.	-105%	13µM*	.
O=C1NC[C@H](CCCCN2C[C@H](Cc3ccccc3)N(CC3CCCCC3)C(=O)C2=O)N(CCC2CCCCC2)C1=O	?	2	-2%	.	.	-16
Cc1c2ccncc2c(C)c2c1[nH]c1ccccc12	?	-6	14µM*	13µM*	?	-13
COc1cccc(C(c2nnnn2-c2ccc3c(c2)OCCO3)N2CCC(n3c(=O)[nH]c4ccccc43)CC2)c1OC (stereo not given)	i	3	16µM*	13µM*	?	23
CCc1ccc(NP(=O)(Oc2ccccc2F)Oc2ccccc2F)cc1	i	0	1%	-104%	18µM*	4
Cc1ccc(-c2nc3c(=O)n(C)c(=O)nc-3n(C)n2)cc1	.	.	.	1µM*	0.79µM*	.
